# PubChem BioAssay (NCATS)
# Inconclusive results are not listed. A call without a number means that no potency is given here. Activity calls are given as the source filed them. Calls follow the shape of the dose curve; as a rule, active = well fitted cell-killing curve with a large enough effect; inconclusive = small, poorly fitted or top-dose-only effect, or effect the other way; inactive = flat fitted curve, though single readings scatter.
# Test system: Hek293T
# Experiment: Primary qHTS to identify gynecologic anti-cancer compounds using libraries of approved drugs and bioactive compounds (AID 1345084); also: nearly all actives have a fitted effect of over 55% in size
# Conditions: Gynecologic cancer cell panel viability, ATPlite luminescence, 48 h, control line for the selectivity index; series mostly up to 57.5 µM
# Procedure, shortened: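 In this quantitative HTS, cell killing is estimated from loss of ATP-dependent luciferase light. Cells see five compound concentrations over a 48 h exposure.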
SMILES,Potency,"activity change, negative = cytotoxicity"
CC(C)CNCc1ccc(-c2ccccc2S(=O)(=O)N2CCCC2)cc1,inactive,
Nc1nc2c(c(N3CCNCC3)n1)CCC1=C2[C@@H]2CCCC[C@@H]2O1,inactive,
CC1(C)CC[C@]2(C(=O)O)CC[C@]3(C)C(=CCC4[C@@]5(C)CC[C@H](O[C@@H]6O[C@H](C(=O)O)[C@@H](O[C@@H]7OC[C@@H](O)[C@H](O)[C@H]7O)[C@H](O)[C@H]6O)C(C)(C)C5CC[C@]43C)C2C1O (stereo not given in full),inactive,
N[C@H]1Cc2ccccc2N(O)C1=O,inactive,
C=C1CCC2C(C)(C)C(O)CCC2(C)C1CCC(C)CCOC(C)=O (stereo not given),inactive,
CC(C)(C)NS(=O)(=O)c1cncc(-c2cc(F)c3nc(N)nn3c2)c1,inactive,
C/C=C/C=C/C(O)=C1\C(O)=C(C)C(=O)[C@@]2(C)OC(=O)[C@@](C)(NC(=O)/C=C/C(=O)O)[C@@H]12,inactive,
C[C@@H]1CCC2C(C)(C)[C@H](O)CC[C@]2(C)[C@@]12Cc1c(O)cc3c(c1O2)CN([C@@H](CCC(=O)O)C(=O)O)C3=O (stereo not given in full),inactive,
C/C=C/C=C/C(O)=C1\C(=O)[C@]2(C)C3C(C(=O)CC/C=C/C)=C(O)C4(C)C1[C@]1(C)O[C@@]4(O)[C@@]3(C)O[C@@]12O,inactive,
C[C@@H]1O[C@@H](O[C@H]2[C@H](OC(=O)[C@]34CCC(C)(C)C[C@H]3C3=CCC5[C@@]6(C)C[C@H](O)[C@H](O[C@@H]7O[C@H](CO)[C@@H](O)[C@H](O)[C@H]7O)[C@@](C)(CO)C6[C@H](O)C[C@@]5(C)[C@]3(C)CC4)OC[C@H](O)[C@@H]2O)[C@H](O)[C@H](O)[C@H]1O[C@@H]1OC[C@@H](O)[C@H](O[C@@H]2OC[C@](O)(CO)[C@H]2O)[C@H]1O (stereo not given in full),,3.42% [at 6.55 µM] (inactive)
